Calls of active or inactive are those of the source.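 The calls were made as follows: active = blocks over 70% of labeled estradiol binding at 10 µM, or over a set limit at 100 nM; inactive = the rest.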
Biological target: Estrogen receptor beta (Homo sapiens) (UniProt Q92731)
Assay: displacement of fluorescent estrogen from ERbeta – cell-based, Cos7 ERbeta-GFP, flow cytometry, primary screen (AID 1210);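 also: 0% = DMSO vehicle wells and 100% = complete loss of labeled estradiol signal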
Details: fluorescent estrogen binding, stronger effect = higher value
[1] = ligand binding inhibition, at 0.1 µM

Sequence of Estrogen receptor beta (Homo sapiens) (Q92731 whole entry, looked up): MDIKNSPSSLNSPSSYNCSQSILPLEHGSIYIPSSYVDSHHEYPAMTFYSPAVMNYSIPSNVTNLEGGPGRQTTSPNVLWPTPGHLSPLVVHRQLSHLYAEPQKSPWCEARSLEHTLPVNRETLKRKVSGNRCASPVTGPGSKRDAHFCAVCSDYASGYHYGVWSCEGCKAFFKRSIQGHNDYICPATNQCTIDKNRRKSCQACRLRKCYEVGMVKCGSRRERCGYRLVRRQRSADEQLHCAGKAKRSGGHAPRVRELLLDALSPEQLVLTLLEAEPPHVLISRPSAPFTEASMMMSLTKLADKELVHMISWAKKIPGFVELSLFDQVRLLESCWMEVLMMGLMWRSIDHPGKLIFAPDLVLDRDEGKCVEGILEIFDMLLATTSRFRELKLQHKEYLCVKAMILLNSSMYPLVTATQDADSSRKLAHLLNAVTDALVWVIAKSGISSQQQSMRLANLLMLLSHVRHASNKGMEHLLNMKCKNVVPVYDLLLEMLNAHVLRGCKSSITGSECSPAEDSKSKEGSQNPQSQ

Row | Compound | inhibition (at 10 µM) | inhibition [1] [%]
1 | CCn1c(SCC(=O)c2ccc(O)c(O)c2)nnc1-c1ccccc1OC | 58% (inactive) | 3
2 | FC(F)(F)c1ccc2c(c1)C1C=CCC1C(c1ccncc1)N2 (stereo unspecified) | 0% (inactive) | 51
3 | COc1ccccc1-c1nnc2sc(-c3cnccn3)nn12 | 40% (inactive) | 17
4 | Cc1cccc(N2CCN(C(=O)c3cc4c(=O)n(C)c5ccccc5c4n3C)CC2)c1C | 46% (inactive) | 27
5 | CCn1c(=NC(=O)c2ccc(N3C(=O)CCC3=O)cc2)sc2c(OC)ccc(OC)c21 | 64% (inactive) | 57
6 | Cc1ccc(-c2nn(-c3ccccc3)cc2/C=N/NC(=O)c2ccc(Br)o2)cc1 | 38% (inactive) | 58
7 | COc1cc(NC(=O)COc2ccc(-n3cnnn3)cc2)c(OC)cc1Cl | 61% (inactive) | 17
8 | Cc1ccc(OCc2ccoc2C(=O)O)cc1C | 0% (inactive) | 8
9 | CN=c1scc(C)n1/N=C/c1ccc(O)cc1O | 58% (inactive) | 6
10 | CC(=O)c1sc2nc(SCC(=O)N3CCCCC3)[nH]c(=O)c2c1C | 27% (inactive) | 12
11 | O=C1N/C(=C\c2ccc(O)cc2)C(=O)c2ccccc21 | 21% (inactive) | 1
12 | C1CCC(c2nn3c(-c4n[nH]c5c4CCC5)nnc3s2)CC1 | 61% (inactive) | 19
13 | CCN(CC)c1ccc2c(c1)oc(=O)c1c(Cl)cc(=O)oc12 | 33% (inactive) | 18
14 | CSCCC(NC(=O)c1ccco1)C(=O)OCC(=O)Nc1sccc1C#N (stereo unspecified) | 6% (inactive) | 28
15 | CS(=O)(=O)c1ccc2nc(NC(=O)CCC(=O)c3cccs3)sc2c1 | 62% (inactive) | 9
16 | CCC(=O)Oc1ccc(C(CC)C(CC)c2ccc(OC(=O)CC)cc2)cc1 (stereo unspecified) | 82% (active) | 83
17 | Fc1ccc2c(c1)[C@H]1OCC[C@H]1[C@@H](c1ccco1)N2 | 37% (inactive) | 1
18 | CC1(C)CC(=O)c2c(oc3cc(O)c(O)cc23)C1 | 11% (inactive) | 3
19 | COC(=O)c1[nH]c2ccc(C)cc2c1NC(=O)CN1CCCc2ccccc21 | 56% (inactive) | 26
20 | O=c1cc(CSc2nnnn2-c2ccccc2)nc(Nc2ccc(F)cc2)[nH]1 | 0% (inactive) | 25
21 | O=S(=O)(NCC(O)COCc1ccco1)c1cccs1 (stereo unspecified) | 12% (inactive) | 20

Row | Compound | inhibition (at 10 µM) | inhibition [1] [%]
22 | N#CC1=C(N)OC2=C(CCC/C2=C/c2ccoc2)C1c1ccoc1 (stereo unspecified) | 20% (inactive) | 34
23 | COc1ccc(NC(=O)C(NC(=O)c2ccc(=O)[nH]c2)c2ccc(C)cc2)cc1 (stereo unspecified) | 52% (inactive) | 12
24 | O=C(O)C1CSC(c2coc3ccccc3c2=O)N1 (stereo unspecified) | 26% (inactive) | 46
25 | Cc1cc(C2(c3ccc(O)c(C)c3)OC(=O)c3ccccc32)ccc1O | 73% (active) | 29
26 | COC(=O)c1c(NC(=O)Cc2cccs2)sc2c1CCCC2 | 41% (inactive) | 18
27 | O=C(O)C1OC(Oc2c(-c3ccc(O)c(O)c3)oc3cc(O)cc(O)c3c2=O)C(O)C(O)C1O (stereo unspecified) | 55% (inactive) | 2
28 | Cc1ccc2[nH]c(=O)c(-c3nc4ccccn4c3NCc3ccco3)cc2c1 | 56% (inactive) | 44
29 | O=C(COC(=O)CN1C(=O)c2ccccc2C1=O)Nc1ncc(Cl)cc1Cl | 33% (inactive) | 16
30 | CCN(c1ccccc1)S(=O)(=O)c1cc(C(=O)O)ccc1C | 2% (inactive) | 13
31 | COc1ccc2[nH]c3nc(SCc4nnc(-c5ccc(C)cc5)o4)nnc3c2c1 | 49% (inactive) | 18
32 | CN(C)C(=O)c1ccc2c(c1)C1C3CCC(C3)C1C(c1ccccc1)N2 (stereo unspecified) | 0% (inactive) | 51
33 | CCc1ccc2nc(NC(=O)c3ccc4c(=O)[nH]c(CN5CCOCC5)nc4c3)sc2c1 | 29% (inactive) | 10
34 | O=C(CSc1nc2ccccc2c(=O)[nH]1)c1ccc(O)c(O)c1 | 36% (inactive) | 14
35 | C=CCSC1=N/C(=C\C=C\c2ccco2)C(=O)S1 | 24% (inactive) | 1
36 | Oc1ccc(-c2[nH]nc(-c3ccccc3)c2-c2nc3ccccc3[nH]2)cc1 | 33% (inactive) | 21
37 | COc1cc(-c2nc3ccccn3c2/N=C/c2ccccc2)ccc1O | 54% (inactive) | 9
38 | CCOc1cc(N2CCOCC2)c(OCC)cc1NC(=O)c1cc(-c2ccco2)nc2ccccc12 | 47% (inactive) | 48
39 | O=C(OCC(=O)N1CCN(C(=O)c2ccco2)CC1)c1cc(-c2ccco2)nc2ccccc12 | 25% (inactive) | 33
40 | CCOc1[nH]c(/N=C/c2ccco2)c(C#N)c1C#N | 35% (inactive) | 15
41 | Cc1nn2cc(-c3ccc(N)cc3)nc2s1 | 23% (inactive) | 15
42 | Oc1c(Cl)cc(Cl)cc1Sc1cc(Cl)cc(Cl)c1O | 33% (inactive) | 22

Row | Compound | inhibition (at 10 µM) | inhibition [1] [%]
43 | CCN(CC)CCCNC(=O)c1nn(-c2ccccc2OC)c(=O)c2ccccc12 | 40% (inactive) | 19
44 | CCOC(=O)c1c(/N=C/c2ccc(O)cc2O)sc2c1CCC2 | 33% (inactive) | 22
45 | O=S(=O)(c1cccc(-c2cn3cccnc3n2)c1)N1CCCCCC1 | 14% (inactive) | 17
46 | Cc1nc(-c2ccc(O)c(O)c2)cs1 | 31% (inactive) | 4
47 | CC(=O)NC12CC3CC(C1)CC(C(=O)OCC(=O)Nc1ncc(Cl)c(C)c1Cl)(C3)C2 | 12% (inactive) | 3
48 | O=C(Nc1nccs1)c1nc(-c2ccccc2)n(-c2ccccc2)n1 | 38% (inactive) | 22
49 | COc1cccc(C2Nc3c(F)cc(Br)cc3C3C=CCC32)c1OC (stereo unspecified) | 40% (active) | 74
50 | O=C(CCCn1c(=S)[nH]c2cc3c(cc2c1=O)OCO3)N1CCN(c2ccc(Cl)cc2)CC1 | 0% (inactive) | 56
51 | O=C(Cc1ccccc1)Nc1ccc2oc(-c3cccnc3)nc2c1 | 65% (inactive) | 20
52 | O=C(Cc1cccs1)Nc1ccccn1 | 39% (inactive) | 10
53 | CCN(c1ccccc1)S(=O)(=O)c1ccc2[nH]cc(C(=O)NCCOC)c(=O)c2c1 | 35% (inactive) | 30
54 | Oc1ccc(-c2cn3c(n2)SCC3)cc1O | 33% (inactive) | 22
55 | CC(C)CN(C(=O)COC(=O)c1cc2c(s1)CCC2)C1CCS(=O)(=O)C1 (stereo unspecified) | 25% (inactive) | 28
56 | COc1ccc(C2CC(c3c(-c4ccccc4)c4cc(Cl)ccc4[nH]c3=O)=NN2S(C)(=O)=O)cc1OC (stereo unspecified) | 1% (inactive) | 64
57 | O=C1c2ccccc2C(=O)N1CCCc1nc2ccccc2c(=O)n1CCCn1ccnc1 | 61% (inactive) | 20
58 | O=C(Nc1nc(-c2nc3ccccc3s2)cs1)C1COc2ccccc2O1 (stereo unspecified) | 19% (inactive) | 2
59 | Cc1oc(-c2ccc(Cl)cc2)cc1-c1nn2c(-c3ccoc3C)nnc2s1 | 57% (inactive) | 29
60 | COc1ccc(N=C2NC(=O)S/C2=C\c2ccc(N(C)C)cc2)cc1 | 59% (inactive) | 4
61 | COc1ccc(OC)c(C2Nc3c(Cl)ccc(C(=O)O)c3C3C=CCC32)c1 (stereo unspecified) | 0% (inactive) | 52
62 | Cc1cc(Cl)ccc1OCC(=O)OC(C)C(=O)N(C)C (stereo unspecified) | 35% (inactive) | 12
63 | CCOC(=O)C1=C(O)/C(=C\c2ccc(CNC(=O)C(=O)Nc3ccccc3)o2)N=C1C | 20% (inactive) | 61

Row | Compound | inhibition (at 10 µM) | inhibition [1] [%]
64 | Cc1ccc2nc(/C(C#N)=C\c3ccc(N4CCCCC4)c([N+](=O)[O-])c3)[nH]c2c1 | 15% (inactive) | 6
65 | O=C(Nc1cc(C(F)(F)F)ccc1N1CCOCC1)C1Cc2ccccc2CN1C(=O)c1ccco1 (stereo unspecified) | 73% (active) | 13
66 | Cc1ccc(-c2csc(NC(=O)c3ccno3)n2)cc1 | 40% (inactive) | 28
67 | O=C(c1cccs1)N1N=C(c2ccccc2)CC1c1ccc(O)cc1 (stereo unspecified) | 69% (inactive) | 23
68 | CCCc1nc2sc3ccccc3c(=O)c2c(=O)n1Cc1ccco1 | 21% (inactive) | 5
69 | O=C(O)c1ccc(NS(=O)(=O)c2ccc3c(c2)C2C=CCC2C(c2ccccc2F)N3)cc1 (stereo unspecified) | 7% (inactive) | 9
70 | Oc1ccc(-c2nccc(-c3cccs3)n2)cc1 | 28% (inactive) | 14
71 | CC1CCc2c(sc(NC(=O)c3ccc(Cn4cc([N+](=O)[O-])cn4)o3)c2C#N)C1 (stereo unspecified) | 19% (inactive) | 58
72 | Cn1ccnc1SCC(=O)Nc1ccc2nc(SCC(=O)NC3CC3)sc2c1 | 46% (inactive) | 38
73 | COc1ccc(OC)c(N2C(=O)[C@@H]3C(c4ccccc4Cl)=NO[C@@H]3C2=O)c1 | 52% (inactive) | 30
74 | Cc1nc2ccccc2c(=O)n1/N=C/c1c(O)ccc2oc3c(c12)CCCC3 | 47% (inactive) | 34
75 | Nc1ccc(-c2cc(-c3cccc(N)c3)nc(-c3ccccc3)n2)cc1 | 39% (inactive) | 27
76 | Nc1cc2sc(-c3ccc(C(=O)O)cc3)nc2cc1Cl | 22% (inactive) | 44
77 | O=C(Nc1cnn(C23CC4CC(CC(C4)C2)C3)c1)c1cnn2c(C(F)(F)F)cc(-c3ccco3)nc12 | 26% (inactive) | 20
78 | COc1ccc2c(c1)c(=O)oc1cc(OCC(=O)N3CCC(C)CC3)ccc12 | 52% (inactive) | 35
79 | COc1ccccc1/C=c1\sc2nc(-c3ccco3)nn2c1=O | 60% (inactive) | 21
80 | COC1=C/C(=C/c2c(N)n3cc(C)sc3nc2=O)C=CC1=O | 62% (inactive) | 7
81 | O=C(Oc1ccc2c(c1)OCO2)c1cc2c(s1)CCC2 | 52% (inactive) | 48
82 | Cc1ccc(NC(=O)CN2C(=O)S/C(=C/c3ccc(-c4cc(C(=O)O)ccc4C)o3)C2=O)cc1C | 36% (inactive) | 21
83 | Cc1csc2nc(CCNS(=O)(=O)c3ccc4c(c3)OCCO4)cn12 | 13% (active) | 87
